Hits are enriched below; roughly 2.7% of the tested compounds scored in any of these assays.
TRPM1 prom inh: inhibitors of MITF-driven TRPM1 promoter in melanoma cells. SK-MEL-5 TRPM1 promoter luciferase, 24 h. inhibition, % at 12.5 µM. 330,000 compounds, 0.83% hits. AID 488899;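 active = mean inhibition across replicates of 60% or more, whatever share of single replicates reaches that level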
Shn3 3UTR inh: Schnurri-3 reporter inhibition in Clone20 osteoblasts. Clone20 osteoblast Shn3 3'UTR firefly luciferase, 24 h. inhibition, % at 12.5 µM. 360,000 compounds, 0.52% hits. AID 588674;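 active = mean inhibition of at least 75% with every replicate also reaching 75%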;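 also: 0% = median of neutral control wells and 100% = pilot-screen positive control compound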
Peg3 prom inh: Peg3 promoter activity inhibition; inhibition, % at 20 µM; 360,000 compounds, 1.7% hits; HeLa PEG-Prom luciferase reporter, luminescence, overnight;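 active = inhibition of at least 50% at 20 µM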
KKLEB tox: counter-screen for CF NF-kB inhibitors: cytotoxicity | KKLEB CF airway cells viability, ATPlite luminescence, overnight; active compounds read low; cells stimulated with P. aeruginosa culture filtrate | activity change (cytotoxicity), % at 5 µM | 360,000 compounds, 0.36% hits | AID 602141;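 active = corrected activity change at or below -50% at 5 µM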
CF NFkB block: blocks PAF-induced NF-kB reporter in cystic fibrosis cells | 360,000 compounds, 0.86% hits | inhibition, % at 5 µM | KKLEB NF-kB-GFP reporter, GFP fluorescence overnight;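 active = at least 50% inhibition at 5 µM, scaled per plate between neutral and stimulator controls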;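 also: PAF is a Pseudomonas aeruginosa culture filtrate used as stimulus; plate controls were PAF-stimulated DMSO wells for no effect and unstimulated DMSO wells for full effect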
HIF-2a block: HIF-2a inhibition | 786-0 RCC cells HIF-2a reporter, luciferase luminescence, overnight | AID 624352 | 360,000 compounds, 0.72% hits | inhibition, % at 18.8 µM;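 active = inhibition of the luminescence signal of 40% or more relative to plate controls, in a single-dose primary screen at 18.75 µM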
Active calls of the source: *; ? = inconclusive; . = no result shown.

SMILES | TRPM1 prom inh | Shn3 3UTR inh | Peg3 prom inh | KKLEB tox | CF NFkB block | HIF-2a block
COC(=O)Cn1c(=O)c(C(=O)CCl)c(N)n(Cc2ccccc2)c1=O | 51.2 | . | 80.7* | 5.4 | 27.6 | 29.5
CCCCNC(=O)c1nc(C2CCN(S(=O)(=O)c3cccc(C(F)(F)F)c3)CC2)oc1-c1ccccc1 | . | -23.2 | 6.1 | -11.2 | -0.1 | 5.0
O=C1c2ccccc2-c2nnc(-c3ccc(F)cc3)cc21 | 6.3 | -26.1 | -11.4 | -16.1 | -10.5 | -140.7
O=C1/C(=C\c2ccc(Cl)c(Cl)c2)CN(C(=O)CCN2CCOCC2)C/C1=C/c1ccc(Cl)c(Cl)c1 | 117.5* | 98.7* | 98.1* | -78.1* | 90.1* | 93.8*
CC(C)N=c1cc2n(-c3ccc(Cl)cc3)c3ccccc3nc-2cc1Nc1ccc(Cl)cc1 | 73.9* | 78.1 | 101.5* | -18.2 | 91.7* | -47.3
COc1cc(OC)cc(C(=O)O/N=C(\N)c2ccccn2)c1 | . | -170.3 | -194.0 | 8.6 | -4.5 | -234.0
O=C1/C(=C/c2ccccc2Cl)SC(=S)N1CCC(=O)N1CCCCC1CCO (stereo unspecified) | 9.0 | -48.0 | 54.7* | -5.2 | -6.5 | 20.0
CSCCC(C(=O)Nc1c(C)cccc1C)n1c(-c2cnc(C)cn2)nc2ccccc21 (stereo unspecified) | . | . | . | . | . | -4.7
CC(C)(C)OC(=O)NCCc1nc(NC(=O)OCc2ccccc2)sc1C(=O)O | . | . | . | . | . | 8.9
Cn1nc(NC(=O)C(F)(F)F)c2ncc(-c3ccccc3)nc21 | . | -39.3 | -105.2 | -11.9 | 10.5 | -136.2
O=C1c2ccccc2C(=O)c2[nH]cnc21 | 42.7 | 17.0 | -6.7 | 2.1 | -25.5 | 16.8
COc1cc(-c2cc(C(=O)Nc3cc(S(=O)(=O)N4CCOCC4)ccc3O)c3ccccc3n2)cc(OC)c1OC | 3.8 | 20.3 | 27.5 | 7.5 | -27.0 | 13.7
CC(C)c1ccc(NC(=O)c2cc(-c3cc(F)ccc3OCC3CCCO3)n[nH]2)cc1 (stereo unspecified) | . | 68.9 | -3.0 | -2.5 | 3.6 | 5.7
CCOC(=O)c1ccc(S(=O)(=O)N2CCC(C(=O)NCC3COc4ccccc4O3)CC2)cc1 (stereo unspecified) | . | -30.8 | -1.5 | -3.4 | 7.0 | 0.4
FC(F)(F)c1ccc(-c2cccc3c2C2CC3CCN2Cc2ccc3c(c2)OCO3)cc1 (stereo unspecified) | . | 11.5 | -9.5 | -22.1 | 7.8 | -1.1
COC(=O)c1ccc(/C=C/c2nc3ccccc3c(=O)[nH]2)cc1 | -66.1 | -64.3 | -86.5 | -3.5 | 0.7 | -76.0
O=C(Nc1ccc([N+](=O)[O-])cc1)C(c1ccccc1)c1ccccc1 | . | 9.7 | 51.9* | 3.1 | 2.2 | -4.3
COc1cccc(/C=C2\SC(=S)N(CCCC(=O)N(CCO)c3ccccc3)C2=O)c1 | 11.3 | -9.7 | 79.1* | 0.9 | 13.0 | 85.6*
O=C(c1ccc(CSc2nc3ccncc3[nH]2)cc1)N1CCN(c2cccc(Cl)c2)CC1 | . | 88.5* | 15.5 | -6.8 | 34.5 | -29.6
COc1ccc(OCCNC2CCCC2)cc1 | -0.6 | -111.4 | 2.3 | -7.1 | -9.1 | -8.3
O=C(c1ccccc1)c1ccccc1N1C(=O)C=CC1=O | 42.7 | 93.0* | 104.3* | -9.1 | 78.3* | 25.0
Cc1cc(F)cc(-c2cc(C(=O)NCC3CCCCC3)[nH]n2)c1 | . | 5.9 | -4.9 | -16.1 | 2.5 | -14.0
FC(F)(F)c1nc(-c2cccs2)ncc1-c1nnnn1-c1ccc(Cl)cc1 | 4.0 | 85.9* | 68.6* | 2.4 | 3.7 | 5.7
COc1cc(/C=C/C(=O)c2ccc(Cl)s2)cc(OC)c1O | 27.6 | -3.5 | 52.3* | -22.8 | 42.5 | 27.4
CN(C)CCNc1ncnc2c1ncn2[C@H]1CN(Cc2ccncc2)C[C@@H](CO)O1 | . | -3.2 | 2.9 | -3.7 | -14.6 | 4.6
SMILES | TRPM1 prom inh | Shn3 3UTR inh | Peg3 prom inh | KKLEB tox | CF NFkB block | HIF-2a block
CCc1nc2c(OCCc3cccc(OC)c3)cccn2c1N(C=O)Cc1ccc(OC)cc1 | . | -4.4 | 24.6 | -8.2 | 21.6 | 11.3
O=C(Nc1ccc(N2CCOCC2)c(Cl)c1)c1c(F)c(F)c(F)c(F)c1F | -1.4 | 17.6 | 51.9* | -16.4 | 31.8 | 28.6
CCOC(=O)c1c(NC(=O)CSc2nnnn2-c2ccccc2)sc2c1CC(C)(C)NC2(C)C | -3.7 | 20.0 | 54.8* | -17.3 | 8.0 | 2.6
Cc1ccccc1CNC(=O)c1csc([C@@H]2C[C@H](O)[C@@H](CO)O2)n1 | . | -0.6 | 7.0 | -1.7 | -3.2 | 1.9
O=C(Nc1cccc(O)c1)c1cc(-c2ccc3c(c2)OCO3)on1 | 46.1 | -12.4 | 34.2 | -69.6* | 0.2 | -45.3
COc1cccc(Nc2nc(C(N)Cc3ccc(F)cc3)cs2)n1 (stereo unspecified) | . | -7.0 | 113.9* | -28.2 | 36.9 | -8.8
COc1ccccc1/C=C1\SC(=S)N(CCC(=O)NNC(=O)c2ccccc2O)C1=O | 23.5 | -1.0 | 30.6 | -26.8 | 1.6 | 26.5
CCN(CC)CCCN=C1N[C@@H](c2cccc(C(F)(F)F)c2)C(C(=O)OC)=C(C)N1CC | ? | -10.6 | 51.3* | -2.4 | 8.6 | 4.1
CS(=O)(=O)c1ccc(Nc2nc(C(N)Cc3ccc(C(F)(F)F)cc3)cs2)cc1 (stereo unspecified) | . | 21.6 | 26.9 | -17.0 | 37.8 | 7.5
Cc1cccc(C(C#N)c2nc3ccccc3nc2C(F)(F)F)c1 (stereo unspecified) | -4.7 | 7.8 | 20.6 | -8.4 | 12.9 | 8.8
COc1cccc(C(=O)C(=O)N2CCN(C(=O)OCc3ccccc3)CC2)c1 | . | . | . | . | . | -4.6
CCCCCn1c2c(c(=N)c3ccccc31)CCC2 | 28.1 | 68.2 | 8.4 | 17.4 | -54.0 | 4.6
